Compounds without any hit were thinned out: in the full panel of roughly 83,000, 20% have a hit.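 In brief: 96-well plates, 48 h treatment, single concentration, percent growth endpoint.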 Unmarked numbers belong to inactive results. The source made the active and inactive calls. How the source made its calls: active means growth percent below 10; inactive means the rest.
How the values were obtained:
Test in all cases: NCI-60 one-dose screen, 48 h (100 = growth as untreated, 0 = no growth, -100 = all killed)
Conditions in all cases: 10 µM unless noted
[1] = tested on: HCT-15 colon
[2] = tested on: HT29 colon
[3] = tested on: SNB-75 CNS
[4] = tested on: SNB-19 CNS
[5] = tested on: U251 CNS
[6] = tested on: PC-3 prostate
[7] = tested on: SK-MEL-5 melanoma
[8] = tested on: UACC-62 melanoma
[9] = tested on: LOX IMVI melanoma
[10] = tested on: SK-MEL-28 melanoma
[11] = tested on: SK-MEL-2 melanoma
[12] = tested on: EKVX NSCLC
[13] = tested on: SN12C renal
[14] = tested on: UO-31 renal
[15] = tested on: TK-10 renal
[16] = tested on: ACHN renal
[17] = tested on: CAKI-1 renal
[18] = tested on: A498 renal
[19] = tested on: CCRF-CEM leukemia
[20] = tested on: MOLT-4 leukemia

Structure (SMILES)	growth [1]	growth [2]	growth [3]	growth [4]	growth [5]	growth [6]	growth [7]	growth [8]	growth [9]	growth [10]	growth [11]	growth [12]	growth [13]	growth [14]	growth [15]	growth [16]	growth [17]	growth [18]	growth [19]	growth [20]
COc1cc2nc3cc([N+](=O)[O-])ccc3c(NCCNCC(C)O)c2cc1OC (stereo not given)	23.4%	2.64% (active)	-59.9% (active)	-10.4% (active)	-25.3% (active)	-38.6% (active)	-82.4% (active)	-56.8% (active)	-35.7% (active)	-20% (active)	-29.6% (active)	9.5% (active)	-16.2% (active)	28.6%	14.3%	2.74% (active)	18.6%	-34% (active)	-6.35% (active)	-0.334% (active)
Cn1ccnc1C(=O)/C=C/c1ccc(C(=O)Nc2ccccc2O)cc1	7.09% (active)	24.7%	46.2%	14.3%	5.29% (active)	23.5%	89.3%	50.6%	-18% (active)	73.4%	78%	56.5%	12.6%	33.3%	107%	10.5%	26.8%	55.7%	-9.45% (active)	17%
O=c1c2cnn(-c3ccccc3)c2n2c(CN3CCOCC3)nnc2n1-c1ccccc1	101%	74.9%	98%	106%	89.4%	78.2%	102%	98%	96.9%	107%	79.1%	102%	104%	87.6%	71.4%	95.2%	92.4%	106%	96.8%	100%
C=C(C)[C@@H]1CC[C@]2(CO)CC[C@]3(C)[C@H](CC[C@@H]4[C@@]5(C)CC[C@H](NCO)C(C)(C)[C@@H]5CC[C@]43C)[C@@H]12	-80.7% (active)	-39.4% (active)	-94.7% (active)	42.3%	-68.6% (active)	-3.03% (active)	-90.1% (active)	83.6%	-99.8% (active)	-86.3% (active)	-60.9% (active)	8.09% (active)	-92.4% (active)	-99.2% (active)	-64.8% (active)	-99.2% (active)	-96.9% (active)	79%	-9.15% (active)	-26.7% (active)
NS(=O)(=O)c1ccccc1NC(=O)Nc1nc2ccccc2s1	100%	98.2%	86.9%	98%	99.1%	97.8%	99.8%	101%	91.8%	103%	102%	85.6%	98.3%	84.1%	153%	99.4%	89.7%	97.6%	99.2%	102%
COC1/C=C/OC2(C)Oc3c(C)c(O)c4c(O)c(c(/C=N/Nc5ccc([N+](=O)[O-])cc5[N+](=O)[O-])c(O)c4c3C2=O)NC(=O)C(C)=C/C=C/C(C)C(O)C(C)C(O)C(C)C(OC(C)=O)C1C (stereo not given)	41.6%	-37.2% (active)	67%	38.6%	-31.9% (active)	34.2%	29.7%	-41.3% (active)	-56.9% (active)	37.3%	30.5%	45.1%	-5.59% (active)	70.2%	25.7%	28.1%	74.2%	96%	6.19% (active)	0.359% (active)
Cc1ccc(-c2nc(N3CCCNCC3)c3oc(-c4ccccc4)nc3n2)cc1	-85.1% (active)	-82.8% (active)	-67.3% (active)	8.75% (active)	-85.9% (active)	-88.7% (active)	-93.4% (active)	-91.8% (active)	-91.6% (active)	-93.4% (active)	-67.2% (active)	38.2%	-85.1% (active)	-99% (active)	-95.9% (active)	-98.8% (active)	-71% (active)	93.4%	-71% (active)	-73.2% (active)
O=C(CN1CCOCC1)Nc1nc(-c2cc3ccccc3oc2=O)cs1	104%	103%	82.2%	101%	98.7%	97.5%	99.2%	92.5%	95.6%	104%	114%	99%	101%	70.6%	154%	93.1%	82.4%	102%	103%	104%
COc1ccc(/C=C/C(=O)c2ccc(Nc3ccnc4cc(Cl)ccc34)cc2)cc1	77.7%	45%	102%	87.1%	84.9%	75%	67.8%	92.3%	89.8%	118%	64.1%	85.8%	97.8%	90%	141%	98.8%	85.1%	115%	-52.1% (active)	22.9%
C=C1C(=O)O[C@H]2[C@H]1CC/C(COC(=O)C(=O)c1cn(C)c3ccc(Cl)cc13)=C\CC[C@@]1(C)O[C@@H]21	-62.8% (active)	-71.3% (active)	-98.3% (active)	-75% (active)	-95.3% (active)	-70.5% (active)	-100% (active)	-82.5% (active)	-84.5% (active)	-64.6% (active)	-60.8% (active)	-59.5% (active)	-69% (active)	-93.5% (active)	-91.1% (active)	-91.8% (active)	-75.7% (active)	-96.9% (active)	-34.9% (active)	-15.4% (active)
CSc1nc2ccccc2cc1/C=[N+](\[O-])c1ccccc1	18.7%	80.2%	67.3%	72.9%	46.2%	40.9%	52.5%	51.5%	38.1%	93.8%	95.5%	79.5%	45.2%	42.8%	98%	80%	80.8%	102%	10.5%	22%
CCOC(=O)C1=C(c2ccccc2)N=C2SC=C(c3ccc(Cl)cc3)N2C1c1ccc(Br)cc1 (stereo not given)	80.8%	82.2%	81.7%	85.4%	85.8%	40.6%	67.7%	67.7%	84.8%	98.3%	96.4%	73.9%	84.5%	73.2%	103%	87.3%	61.3%	46.7%	78.4%	39%
CCOC(=O)c1nn(-c2ccc(S(N)(=O)=O)cc2)c2nc(C)cc(=O)n12	108%	109%	94.8%	98.8%	99%	101%	106%	99.6%	96.2%	119%	109%	104%	96.7%	86.1%	94.7%	108%	90.8%	88.3%	105%	119%
O=C(Nc1ccc(Oc2cccc(Cl)c2)c(Cl)c1)c1cnccn1	23.3%	2.14% (active)	-20.9% (active)	33.5%	16.5%	11.1%	25.8%	28.4%	29.9%	64.9%	43.6%	53.2%	44.4%	37.3%	56.4%	40%	21.6%	50.2%	16.6%	26.2%
Cc1ccc(Nn2c(SCC(=O)Nc3nc(-c4ccccc4)cs3)nc(C)c2C)cc1	67.2%	56.1%	24.4%	74.3%	49.3%	71.8%	-66.7% (active)	51.8%	51.9%	82.8%	81.4%	49.7%	64.3%	51.6%	72.7%	60.9%	53.6%	92.5%	57.7%	54.7%

— PubChem BioAssay (NCI)
